Screening results deposited in PubChem by National Center for Advancing Translational Sciences (NCATS).
IMPase Li cell – qHTS Assay for Identifying the Cell-Membrane Permeable IMPase Inhibitors: Potentiation with Lithium | 0.35% of 210,000 active | CHO-M1 cells, IP1 TR-FRET (IP-One), carbachol + lithium | Potency, µM (doses to about 59.4 µM), actives largely listed as inhibitors;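 note: IP1 builds up when IMPase is blocked and the TR-FRET signal falls; nearly all actives have a fitted effect of over 50% in size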
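Concentration–response in CHO-M1 cells, lithium-potentiated; 30 min at 37C. IP1 detected by competitive TR-FRET after 10 min lysis at RT. Hill-fitted AC50.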
ALDH1A1 inh – qHTS Assay for Inhibitors of Aldehyde Dehydrogenase 1 (ALDH1A1); Aldehyde dehydrogenase 1A1 (Homo sapiens), P00352; Purified ALDH1A1, NADH fluorescence, propionaldehyde substrate; Potency, µM (titrated, usually from 75.3 µM), usual class: inhibitors; 7.3% of 220,000 active; active = well fitted inhibition curve with a large enough effect, not every such curve was filed as active; inconclusive = small, poorly fitted or top-dose-only effect, or another doubt; inactive = no such curve, though single readings can be large or run the other way
HPGD inh – qHTS Assay for Inhibitors of HPGD (15-Hydroxyprostaglandin Dehydrogenase); 15-hydroxyprostaglandin dehydrogenase [NAD(+)] (Homo sapiens), P15428; purified HPGD, NADH fluorescence kinetic, PGE2 substrate; Potency, µM, actives largely listed as inhibitors; 4.3% of 150,000 active; active = well fitted inhibition curve with a large enough effect, not every such curve was filed as active; inconclusive = small, poorly fitted or top-dose-only effect, or another doubt; inactive = no such curve, though single readings can be large or run the other way
Target sequence (P15428 whole entry, looked up): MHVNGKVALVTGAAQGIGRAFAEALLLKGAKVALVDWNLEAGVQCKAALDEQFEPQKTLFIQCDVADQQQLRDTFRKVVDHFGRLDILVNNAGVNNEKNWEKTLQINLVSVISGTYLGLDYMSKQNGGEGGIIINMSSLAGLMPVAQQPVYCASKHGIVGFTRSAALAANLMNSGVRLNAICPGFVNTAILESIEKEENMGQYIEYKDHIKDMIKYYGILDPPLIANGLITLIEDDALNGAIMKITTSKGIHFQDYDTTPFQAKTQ
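NADH formation kinetics: reaction with 30 uM PGE2 and 1 mM NAD+ (final), 20 nM enzyme, Tris-HCl pH 8 with Tween 20, after 15 min compound preincubation at room temperature. Fluorescence change, last versus first of five reads.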
IMPase cell inh – qHTS Assay for Identifying the Cell-Membrane Permeable IMPase Inhibitors. Inositol monophosphatase 1 (Rattus norvegicus), P97697. CHO-M1 cells, IP1 accumulation, HTRF TR-FRET ratio. inhibition (IP1 accumulation), % at 46.1 µM. 120,000 tested, under 10 active. AID 901, 2007; active = well fitted curve in the direction sought with a large enough effect in the signal ratio, not every such curve was filed as active; inconclusive = small, poorly fitted or top-dose-only effect, or a change in a side signal; inactive = no such curve, though single readings can be large or run the other way; the % refers to the signal ratio;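 note: cells stimulated with carbachol in lithium chloride buffer; higher means more IMPase inhibition seen as more IP1 and lower FRET ratio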
Target sequence (P97697 whole entry, looked up): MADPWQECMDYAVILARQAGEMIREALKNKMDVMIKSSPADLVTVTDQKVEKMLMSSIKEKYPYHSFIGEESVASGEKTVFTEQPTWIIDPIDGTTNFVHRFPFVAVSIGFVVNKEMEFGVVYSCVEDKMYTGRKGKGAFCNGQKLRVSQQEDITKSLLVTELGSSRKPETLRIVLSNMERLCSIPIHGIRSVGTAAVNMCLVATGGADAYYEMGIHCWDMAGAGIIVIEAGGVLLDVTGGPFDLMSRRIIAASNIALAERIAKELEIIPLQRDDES
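Elevated IP1 in lysates lowers TR-FRET signal (665/620 ratio and 620 channel reported). Cells were CHO-M1, given carbachol (50 uM as added) plus 50mM LiCl, pH 7.4, 30 min, 37C; compounds titrated up to 46 uM; AC50 by Hill equation.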
PNC assembly inh – High Content Assay for Compounds that inhibit the Assembly of the Perinucleolar Compartment | PC3M PTB-GFP, PNC prevalence imaging, 16 h; hits give low values | 3.1% of 140,000 active | activity change (PNC), negative = inhibition, % at 10 µM | AID 2417, 2010;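 active = readout at or below -70, meaning at least 70% loss of cells showing the perinucleolar compartment, a nuclear body marking cancer cells; inconclusive = readout between -30 and a set limit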
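Read-out is percentage of cells bearing a perinucleolar compartment, from automated 20x imaging of fixed, Hoechst-stained PC3M PTB-GFP cells. Cells were seeded 4 h, then exposed 16 h to compound (23 nl of library stock) in duplicate plates.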
12-hLO inh – qHTS Assay for Inhibitors of 12-hLO (12-human lipoxygenase); purified 12-hLO, xylenol orange hydroperoxide absorbance; Potency, µM (titrated, usually from 57.1 µM), actives largely listed as inhibitors; 0.12% of 150,000 active; AID 1452, 2008; note: nearly all actives have a fitted effect of over 55% in size
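Purified human 12hLO (150 nM), preincubated 15 min with compound, then 40 uM arachidonic acid for 30 min, room temperature, Hepes pH 7.0 with 0.01% Triton X-100. Hydroperoxide detected by ferrous iron/xylenol orange; 573/405 nm absorbance ratio gives reaction progress.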
A number is an active result; i = inactive; ? = inconclusive; nt = no result given; [ ] = dose if it differs, or a comment. Sampled rows, rich in hits. Any-hit rate of the full collection: about 11%. Unless noted, calls come from the whole dose curve; as a rule, active = well fitted curve in the direction sought with a large enough effect; inconclusive = small, poorly fitted or top-dose-only effect, or another doubt; inactive = no such curve, though single readings can be large; an effect the other way counts as inactive or inconclusive.

SMILES | IMPase Li cell | ALDH1A1 inh | HPGD inh | IMPase cell inh | PNC assembly inh | 12-hLO inh
O=[N+]([O-])c1c(NCCCO)cc(Sc2ccc(Cl)cc2)c2nonc12 | i | 4.5µM | i | i | ? | i
CCOC(=O)Cc1ccc(NC(=O)Nc2cc3c(cc2N2CCCCC2)n(C)c(=O)n3C)cc1 | nt | nt | nt | i | nt | nt
CC1CN(S(=O)(=O)c2cccc(C(=O)OCC(=O)c3cccs3)c2)CC(C)O1 (stereo not given) | i | ? | i | i | i | i
CCN(C(=O)CCS(=O)(=O)c1cc(Br)cc2c1N(C(=O)C1CC1)CC2)c1cccc(C)c1 | nt | nt | nt | i | nt | nt
CC1(C)CC(=O)C2=C(C1)OC(N)=C(C#N)C21C(=O)N2CCCc3cccc1c32 (stereo not given) | i | 7.08µM | i | i | i | i
O=C(c1ccco1)N(Cc1cccs1)C1CCS(=O)(=O)C1 (stereo not given) | i | i | i | i | i | i
CCn1cc(C(=O)NCc2ccccn2)c(=O)c2cc(S(=O)(=O)N3CCCCC3)ccc21 | i | 11µM | ? | i | i | i
O=C(COc1ccccc1)NCc1ccccc1 | i | i | 28µM | i | i | i
C/C(=N\NC(=O)c1cc(-c2cccnc2)nc2ccccc12)c1ccc(O)cc1O | i | ? | i | nt | -92 | i
COc1cc(OC)cc(C(=O)N[C@H](C(=O)OCC(=O)c2ccc3c(c2)NC(=O)CO3)C(C)C)c1 | i | 22µM | i | i | i | i
O=c1cc(CN2CCN(c3ccccc3O)CC2)nc2sccn12 | i | 25µM | ? | i | i | i
CCOC(=O)CNC(=O)CN1CCCN(S(=O)(=O)c2ccc(Br)s2)CC1 | i | ? | i | i | i | i
COc1cc(/C=C/C(=O)OCC(=O)Nc2ccc(S(=O)(=O)N3CCCC3)cc2)ccc1O | i | ? | ? | nt | i | i
O=C(NC1CC1)C1CCN(c2ncnc3c2sc2cccc(F)c23)CC1 | i | ? | 16µM | i | i | i
CCC(=O)N1N=C(c2c(-c3ccccc3)c3cc(Cl)ccc3[nH]c2=O)CC1c1ccco1 (stereo not given) | nt | ? | nt | i | -82 | i
O=C(Cc1cnn(-c2ccccc2)c1)c1ccc(O)c(O)c1O | i | 3.16µM | 28.2µM | i | i | i
CC#N | i | i | i | nt | nt | i
CC1(C)CC(=O)C2=C(C1)N(c1ccc(F)cc1)C(=O)NC2(C(F)(F)F)C(F)(F)F | i | 10µM | i | i | i | i
CCCC[C@@H]1C[C@H]1C(NC(=O)c1cccs1)c1ccc(-c2ccccc2)cc1 (stereo not given in full) | i | i | i | nt | nt | i
CCc1ccccc1NC(=O)Cn1c(=O)n(-c2ccc(C)cc2)c(=O)c2cc(OC)c(OC)cc21 | nt | nt | nt | i | nt | nt
NCC(=O)N[C@H](CO)C(=O)O | i | i[13.5 µM] | i | nt | nt | i[11.4 µM]
O=C(NCc1n[nH]c(=S)n1-c1cccc(Cl)c1)c1ccc(S(=O)(=O)N2CCCC2)cc1 | i | 4.5µM | i | i | i | i
CCn1c(SCC(=O)Nc2ccc(OC)cc2)nc2nc3c(cc2c1=O)COC(C)(C)C3 | nt | 2µM | nt | nt | nt | nt
COC(=O)[C@@]1(Cc2ccc(F)cc2)[C@H]2c3cc(C(=O)N(C)C)n(CCCNc4ccc(C(F)(F)F)cc4Cl)c3C[C@H]2CN1C(=O)c1ccccc1 | i | i | i | nt | nt | i
Cc1cc(NC(=O)c2cccc(S(=O)(=O)N3CCCC3)c2)no1 | i | 35µM | i | i | ? | i
SMILES | IMPase Li cell | ALDH1A1 inh | HPGD inh | IMPase cell inh | PNC assembly inh | 12-hLO inh
COC(=O)[C@@H](NC(=O)O[C@@H]1C(=O)c2cc(Br)ccc2O[C@H]1c1ccc2c(c1)OCO2)C(C)C | i | i | i | nt | nt | nt
Cc1ccc(C(=O)OCC(=O)Nc2ccc3c(c2)OCO3)o1 | i | i | i | i | -100.0 | i
COC(=O)CSC1=C(C#N)C(c2ccc(C(C)C)cc2)CC(=O)N1 (stereo not given) | i | ? | i | i | i | i
O=C(/C=C/c1ccc(O)cc1)c1ccccc1O | i | 20µM | ? | nt | nt | ?
CCC(=O)OCCCNc1nc(-c2ccc(Cl)cc2)nc2ccccc12 | nt | nt | nt | i | nt | nt
C/C=C1/NN(CCCN2CCN(c3cccc(Cl)c3)CC2)C(=O)N1CCOc1ccccc1 | i | i | i | nt | nt | i[0.00818 µM]
